RORg inh = qHTS for inhibitors of ROR gamma transcriptional activity | Nuclear receptor ROR-gamma (Mus musculus), P51450 | Drosophila S2 Gal4-RORgamma UAS-luciferase reporter, 20 h | Potency, µM (highest dose often 53.6 µM), for the others: top-dose activity change, negative = inhibition, most hits filed as inhibitors | 5.4% of 310,000 active | AID 2551, 2010; also: nearly all actives have a fitted effect of over 60% in size
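Luminescence from a UAS-regulated Photinus luciferase reporter in stably transfected Drosophila Schneider cells is measured; decreased signal marks ROR gamma inhibition. Fusion expression is induced by 700 uM copper sulfate for 20 hr.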
TDP1 block = qHTS Assay for Inhibitors of Tyrosyl-DNA Phosphodiesterase (TDP1); recombinant TDP1, AlphaScreen DNA substrate cleavage; 0.28% of 350,000 active; Tyrosyl-DNA phosphodiesterase 1 (Homo sapiens), Q9NUW8; Potency, µM (doses to about 130 µM), without a hit: top-dose activity change, negative = inhibition, actives largely listed as inhibitors; also: nearly all actives have a fitted effect of over 40% in size
Target sequence (Q9NUW8 whole entry, looked up): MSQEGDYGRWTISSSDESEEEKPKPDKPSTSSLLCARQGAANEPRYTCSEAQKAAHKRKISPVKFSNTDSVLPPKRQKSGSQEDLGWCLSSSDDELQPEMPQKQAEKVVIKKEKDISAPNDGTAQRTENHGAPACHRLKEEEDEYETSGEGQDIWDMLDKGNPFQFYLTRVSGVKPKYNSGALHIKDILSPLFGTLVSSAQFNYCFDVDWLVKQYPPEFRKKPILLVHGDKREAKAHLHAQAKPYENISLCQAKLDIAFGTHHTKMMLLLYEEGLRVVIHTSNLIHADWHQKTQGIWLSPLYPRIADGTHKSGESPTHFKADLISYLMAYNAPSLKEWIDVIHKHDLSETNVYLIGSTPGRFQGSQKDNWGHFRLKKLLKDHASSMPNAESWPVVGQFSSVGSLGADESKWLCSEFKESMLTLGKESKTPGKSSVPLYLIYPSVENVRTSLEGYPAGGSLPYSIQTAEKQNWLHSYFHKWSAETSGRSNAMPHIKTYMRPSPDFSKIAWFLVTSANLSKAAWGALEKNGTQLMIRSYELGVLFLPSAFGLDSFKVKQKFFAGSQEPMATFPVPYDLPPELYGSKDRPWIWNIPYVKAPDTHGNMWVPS
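E. coli-derived human Tdp1, 1 nM final. Cpd preinc 15 min RT; substrate 15 nM final, 5 min RT; AS bead mix 10 ug/ml final, 10 min RT. Signal loss = tyrosine-FITC cleavage. No-enzyme wells = max signal.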
DT40 TDP1 no CPT = qHTS for Inhibitors of human tyrosyl-DNA phosphodiesterase 1 (TDP1): qHTS in cells in absence of CPT. AID 686978, 2013. 15% of 420,000 active. Potency, µM (top dose mostly 46.2 µM), inactives show at the top dose activity change, negative = growth inhibition, usual class: inhibitors. DT40 Tdp1-/- hTDP1 cells, no CPT, ATP luminescence, 48 h; also: nearly all actives have a fitted effect of over 55% in size
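Luminescent ATP content (CellTiter-Glo) served as the growth readout. Knockout chicken DT40 cells expressing human TDP1 were exposed to compounds without camptothecin for a minimum 48 hr at 37 °C.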
TDP1 cell CPT = qHTS for Inhibitors of human tyrosyl-DNA phosphodiesterase 1 (TDP1): qHTS in cells in presence of CPT. chicken DT40 Tdp1-/-;hTDP1 cells + 20 nM CPT, ATP luminescence, 48 h. 12% of 420,000 active. AID 686979, 2013. Potency, µM (series often up to 46.2 µM), for the others: at the highest dose activity change, negative = growth inhibition, hits mostly inhibitors; also: nearly all actives have a fitted effect of over 55% in size
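Chicken DT40 Tdp1-/- cells stably complemented with human TDP1 were seeded at 400 cells/well in medium containing 20 nM camptothecin, exposed to pin-transferred compounds, and grown at 37 °C for at least 48 hr. Viability was read as ATP luminescence.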
Gal4-VP16 FLuc = VP16 counterscreen qHTS for inhibitors of ROR gamma transcriptional activity | Drosophila S2 Gal4-VP16 UAS-luciferase, luminescence, 20 h | AID 2546, 2010 | Potency, µM (doses to about 53.6 µM), inactives show at the top dose activity, negative = inhibition, hits mostly inhibitors | 3.5% of 310,000 active;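 also: Gal4-VP16 expression switched on by copper sulfate through the metallothionein promoter; nearly all actives have a fitted effect of over 50% in size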
The depositor's hits bear a star; ? = inconclusive; . = not tested or not shown; ! = not confirmed by another sample; [ ] = another dose, or the depositor's remark. Sampled rows, rich in hits. Any-hit rate of the full collection: about 19%. Calls follow the shape of the dose curve; as a rule, active = well fitted curve in the direction sought with a large enough effect; inconclusive = small, poorly fitted or top-dose-only effect, or another doubt; inactive = no such curve, though single readings can be large; an effect the other way counts as inactive or inconclusive. % is scaled to controls: 0 for no effect and ±100 for the full control effect; potency is read from the fitted curve at half-maximal effect.

SMILES	RORg inh	TDP1 block	DT40 TDP1 no CPT	TDP1 cell CPT	Gal4-VP16 FLuc
CCCCCc1nc2ccccc2c(=O)n1-c1ccc(C)cc1	.	.	?	-24.9%	.
COc1ccc(NC(=O)CN2C(=O)C(C)N=C(c3ccccc3)c3ccccc32)cc1OC (centres undefined)	.	2.3%	-20.4%	2.8%	.
CC1=CC(=C2C(=O)NC(=O)NC2=O)C=C(C(F)(F)F)N1Cc1ccccc1	0.0%	7.2%	18.4µM*	?	-10.4%
CC[C@@]1(O)C(=O)OCc2c1cc1n(c2=O)-c2cc3ccccc3nc2C1	0.126µM*	4.3%	.	.	?
COC(=O)Nc1cccc(OC(=O)Nc2cccc(C)c2)c1	-10.4%	-13.2%	.	.	-11.6%
CCOP(=S)(OCC)Oc1nc(Cl)c(Cl)cc1Cl	38.0%	50.1µM*!	-4.2%	0.2%	-1.2%
CCOc1cc2[nH]c(=O)n(CCCCC(=O)N3CCN(c4cccc(Cl)c4)CC3)c(=O)c2cc1OCC	.	-0.5%	5.17µM*	2.31µM*	.
Cc1ccc(-n2c(=S)[nH]c3ccccc3c2=O)cc1C	.	.	?	-16.6%	.
Cc1cccc(C)c1-n1nnnc1C(c1ccccc1)N1CCC2(CC1)C(=O)NCN2c1ccccc1 (centres undefined)	.	.	20.6µM*	23.1µM*	.
CC[C@H](OC(C)=O)C(C[C@H](C)N(C)C)(c1ccccc1)c1ccccc1	.	6.7%	23.1µM*	?	.
Cc1oc(-c2ccccc2Cl)nc1CN1C(=O)CN=C(c2ccccc2)c2ccccc21	37.0%	5.3%	20.6µM*	?	7.5%
O=C(Nc1cccc(Cl)c1)c1c(O)c2c(n(Cc3ccccc3)c1=O)CCCC2	-22.3%	-2.6%	.	.	-0.3%
C[C@H]1CCCC=CC2C[C@H](O)C[C@@H]2[C@H](O)C=CC(=O)O1 (some centres undefined)	.	.	0.15µM*	0.0282µM*	.
CCCCCCCCCCCCCCCCCC[N+](C)(C)CCC[Si](OC)(OC)OC	1.5%[10 µM]	4.3%	11.9µM*	23.7µM*	-2.8%
Cc1cccc(OCC(=O)N2CCN(CCc3ccccn3)CC2)c1	.	4.7%	-4.2%	-12.9%	.
Cc1ccc(-n2nc3c(=O)n(CC(=O)Nc4ccccc4F)nc(C)c3c2C)c(C)c1	.	-7.6%	18.4µM*	?	.
COc1ccc(-n2nnnc2C(c2cccs2)N2CCC(n3c(=O)[nH]c4ccccc43)CC2)cc1 (centres undefined)	.	.	13µM*	11.6µM*	.
C=C(C)[C@@]12OC3(c4ccccc4)O[C@@H]1[C@@H]1[C@@H]4O[C@]4(CO)[C@@H](O)[C@]4(O)C(=O)C(C)=C[C@H]4[C@@]1(O3)[C@H](C)[C@H]2OC(=O)/C=C/C=C/c1ccccc1	34.1%	15.4%	.	.	-21.1%
COc1cccc(CN(C)C(=O)c2cccc(S(=O)(=O)N3CCN(c4ccccc4)CC3)c2)c1	.	.	7.31µM*	11.6µM*	.
CC1=CC(=O)NP(=O)(Oc2ccc3ccccc3c2)N1 (centres undefined)	4.2%	6.2%	10.3µM*	9.2µM*	-3.1%
CS(=O)(=O)N1CCC2(CC1)CN(Cc1ccncc1)C2	1.5%	.	5.9%	1.9%	4.4%
CCN(CC)C(=O)c1ccc(NC(=O)c2cccc(S(=O)(=O)N3CCN(Cc4ccccc4)CC3)c2)cc1	.	.	13µM*	18.4µM*	.
CCN(CC)C(=S)NCCc1ccccc1	?	-8.4%	-10.9%	16.6%	?
Nc1ccc(CCN2CCN(c3cccc(C(F)(F)F)c3)CC2)cc1	.	9.5%[56.1 µM]	23.1µM*	?	.
COc1ccc(C(=O)Nc2ccc(S(=O)(=O)N(Cc3ccccc3)c3ccccc3)cc2)cc1	.	5.7%	5.17µM*	13µM*	.
